# Laboratory results taken from PubChem BioAssay (NCI).
# Compounds without any hit were thinned out: in the full panel of roughly 83,000, 20% have a hit.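 Plates (96-well) were seeded with cells, treated with compound at one concentration, and incubated for 48 hours before percent growth was determined.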 A number with no mark means an inactive call. Calls of active or inactive are those of the source. The calls were made as follows: active = growth percent below 10; inactive = the rest.
# What was measured:
# Experiment in all cases: NCI-60 one-dose screen, 48 h (100 = growth as untreated, 0 = no growth, -100 = all killed)
# Conditions in all cases: 10 µM unless noted
# [1] = tested on: HCT-15 colon
# [2] = tested on: HT29 colon
# [3] = tested on: SNB-75 CNS
# [4] = tested on: SNB-19 CNS
# [5] = tested on: U251 CNS
# [6] = tested on: PC-3 prostate
# [7] = tested on: SK-MEL-5 melanoma
# [8] = tested on: UACC-62 melanoma
# [9] = tested on: LOX IMVI melanoma
# [10] = tested on: SK-MEL-28 melanoma
# [11] = tested on: SK-MEL-2 melanoma
# [12] = tested on: EKVX NSCLC
# [13] = tested on: SN12C renal
# [14] = tested on: UO-31 renal
# [15] = tested on: TK-10 renal
# [16] = tested on: ACHN renal
# [17] = tested on: CAKI-1 renal
# [18] = tested on: A498 renal
# [19] = tested on: CCRF-CEM leukemia
# [20] = tested on: MOLT-4 leukemia
SMILES,growth [1],growth [2],growth [3],growth [4],growth [5],growth [6],growth [7],growth [8],growth [9],growth [10],growth [11],growth [12],growth [13],growth [14],growth [15],growth [16],growth [17],growth [18],growth [19],growth [20]
C=C(C)[C@@H]1CC[C@]2(C(=O)O)CC[C@]3(C)[C@H](CC[C@@H]4[C@@]5(C)C/C(=C/c6ccco6)C(=O)C(C)(C)[C@@H]5CC[C@]43C)[C@@H]12,-65.6% [100 µM] (active),-56.2% [100 µM] (active),-70.3% [100 µM] (active),-51.5% [100 µM] (active),-58.6% [100 µM] (active),-49.3% [100 µM] (active),-73.5% [100 µM] (active),-97.6% [100 µM] (active),-60.6% [100 µM] (active),-64.7% [100 µM] (active),-76% [100 µM] (active),-63% [100 µM] (active),-70.6% [100 µM] (active),-95.4% [100 µM] (active),-58.5% [100 µM] (active),-89.8% [100 µM] (active),-69.6% [100 µM] (active),-58.5% [100 µM] (active),3.44% [100 µM] (active),-8.01% [100 µM] (active)
O=C(O)CSCc1nnc2n(Cc3ccccc3)c(=O)c3c4c(sc3n12)CCCC4,101%,111%,87.4%,97.3%,102%,101%,103%,75.4%,88.1%,131%,79.3%,93.2%,96%,90.2%,127%,89.3%,99.2%,112%,81%,71.8%
CCOC(=O)c1nn(C2CCCCO2)c2ccc(NC(=O)CSc3nc4ccccc4c(=O)[nH]3)cc12 (stereo not given),99.5%,125%,68.5%,76.3%,97.2%,105%,98.1%,94.5%,96.2%,105%,105%,102%,87%,79.6%,108%,93.6%,77.7%,69.7%,93.1%,103%
C=C(C)[C@@H]1CC[C@]2(C(=O)NCCNCCNC(=O)OC(C)(C)C)CC[C@]3(C)[C@H](CC[C@@H]4[C@@]5(C)CCC(=O)C(C)(C)[C@@H]5CC[C@]43C)[C@@H]12,50.4% [100 µM],23.7% [100 µM],23.9% [100 µM],47.8% [100 µM],27.9% [100 µM],19.1% [100 µM],-8.44% [100 µM] (active),48.2% [100 µM],39.6% [100 µM],56.3% [100 µM],41.7% [100 µM],53.5% [100 µM],39.9% [100 µM],17.4% [100 µM],54% [100 µM],23.5% [100 µM],18.6% [100 µM],58.7% [100 µM],14.9% [100 µM],11.7% [100 µM]
O=C1Cc2c(sc3c(F)cccc23)C(c2ccccc2[N+](=O)[O-])N1 (stereo not given),110%,112%,90%,100%,85.2%,100%,97.3%,87.2%,97.7%,120%,126%,85.2%,99.1%,69.6%,142%,101%,75.1%,115%,110%,106%
O=C1CC(c2ccccc2)Cc2nc3ccc(Br)cc3cc21 (stereo not given),16%,2.2% (active),36.6%,27.4%,18.1%,32%,2.1% (active),36.2%,31.5%,56.7%,45.2%,36.3%,32.2%,41.4%,73.4%,34.3%,30.7%,-12.4% (active),8.51% (active),10.5%
O=C(OCc1ccc2c(Cl)cc(Cl)c(O)c2n1)N1CCNCC1,18.5%,80.6%,48.4%,37%,16.2%,29.8%,35.7%,24.5%,32.7%,70.4%,59.1%,33.1%,32%,15.3%,52.1%,14%,27%,24.3%,26.1%,33.5%
